Assay outcomes deposited in PubChem by National Center for Advancing Translational Sciences (NCATS).
CCT modulator = modulators of cytosolic chaperonin (CCT/TRiC) activity. AID 651819. activity change, % (concentration not given with the values), hits read low. 0.3% of 360,000 active. purified chaperonin ATPase assay, HTRF ADP detection, 30 min; in the data active = activity change below about -30%
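Enzyme 40 or 20 nM (batch-dependent) in Tris pH 7.4/KCl/MgCl2/DTT; cpd 76 uM single point; ATP 10 uM; 30 min 37 °C; Transcreener ADP HTRF detection, 30 min RT; ratio 665/615.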
pAkt inh = Akt phosphorylation inhibition. Neuro2A IGF-stimulated pAkt S473 HTRF, 20 min; active compounds read low. activity change, % for hits at 50 µM. 0.32% of 360,000 active. AID 651550; in the data active = activity change below about -80%; inconclusive = mostly about -51% to -80%
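Single-point screen (50 µM final compound) in Neuro2A cells stimulated 20 min with 6 nM IGF at 37 deg C. After lysis, Ser473-phosphorylated Akt read by HTRF (ex 330 nm, em 615/665 nm) as the 665/615 ratio.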
Six1-Eya2 blk = Six1/Eya2 interaction inhibition | Q15475+O00167 | activity change, % (no concentration beside the values) | 0.56% of 360,000 active | AlphaScreen GST-Six1/His-Eya2 binding, biochemical; active compounds read low
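AlphaScreen luminescence read after one hour at 37 °C in darkness. Pin-transferred compounds met GST-Six1 and His-Eya2 protein (5X stock 250 nM/500 nM) plus glutathione donor and Ni-chelate acceptor beads (5X, 50 ug/mL).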
CtBP-E1A blk = inhibitors of CtBP/E1A interaction; AlphaScreen GST-E1A/His-CtBP binding, 1536-well; active compounds read low; activity change, % (concentration not given with the values); 0.49% of 340,000 active; AID 651724
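Protein mix (5X: 125 nM each GST-E1A, His-CtBP) was incubated with pinned compound 2 h at 37 deg C in dark, in 50 mM Tris pH 8.0 buffer with 300 mM NaCl. Glutathione donor and nickel acceptor beads followed; AlphaScreen signal read after 1 h.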
* = called active by the depositor; i = inactive; ? = inconclusive; nt = not tested or not shown; ! = not active in a repeat. Shown are actives, neighbours in structure and some others; about 1.2% of the full set was active somewhere. Rule as the data show it, unless noted: active = activity change below about -65%; inconclusive = mostly about -30% to -63%; inactive = weaker than that. % is scaled to controls: 0 for no effect and ±100 for the full control effect.

SMILES | CCT modulator | pAkt inh | Six1-Eya2 blk | CtBP-E1A blk
COC(=O)C1CN(Cc2ccccc2)C(=O)C1=O (stereo not given) | 0 | i | 7 | 0
COc1ccc(C(=O)NNC(=S)NC(=O)c2cccc([N+](=O)[O-])c2)cc1 | 1 | i | -6 | -5
O=C(NC(=S)Nc1ccccn1)c1cccc([N+](=O)[O-])c1 | -3 | i | ? | -74*
O=C(CCn1c(=O)c2ccccc2n(Cc2ccccc2)c1=O)NCc1ccc2c(c1)OCO2 | -1 | i | 2 | 2
CCOc1ccc(C(=O)OCc2nnc(-c3cccs3)o2)cc1OC | -72* | i | 0 | -7
O=S(=O)(O)c1cc(Cl)cc(N=Nc2ccc(O)cc2O)c1O | -3 | i | -92* | -90*
CC(C)C(=O)NC(=S)/C=C1/N(C)c2ccccc2C1(C)C | -2 | i | ? | -12
CC1=C/C(=C(/c2ccc(O)c(C)c2)c2ccccc2S(=O)(=O)O)C=CC1=O | -2 | i | ? | ?
COc1ccc(-c2cc(=O)n(-c3nc4ccccc4[nH]3)[nH]2)cc1 | 1 | i | ? | -65*
CC1(C)CC(c2csc(N)n2)CCO1 (stereo not given) | -39* | i | 21 | -5
Cn1c(SCC(=O)NCc2ccc3c(c2)OCO3)nnc1-c1cccs1 | 0 | i | 2 | 2
CS(=O)(=O)Nc1ccccc1C(=O)NC1CC2CCC1C2 (stereo not given) | -3 | i | 4 | 1
CCOc1ccccc1C(=O)NC(C(=O)NCCc1ccccn1)C(C)C (stereo not given) | -3 | i | 9 | -2
CC1CCc2c(nc3nc[nH]n3c2=O)C1 (stereo not given) | -1 | -102%* | 22 | 0
CN(C)c1ccc(N=Nc2ccc3ncccc3c2)cc1 | -2 | i | ? | -29
CCOc1ccc2[nH]c3nc(SCC(=O)NCC4CCCO4)nnc3c2c1 (stereo not given) | -1 | i | -90* | -86*
CN(C)S(=O)(=O)c1cccc(NC(=O)CSc2cccc3cccnc23)c1 | -1 | i | -91* | -91*
Cc1cccc(C(P(=O)(c2ccccc2)c2ccccc2)P(=O)(c2ccccc2)c2ccccc2)n1 | -1 | i | 1 | -9
CCOC(=O)Cc1csc(NC(=O)C(NC(=O)C2CCC(C)CC2)C(C)C)n1 (stereo not given) | -4 | i | 2 | nt
CC(C)c1ccc(-c2c(C#N)c(N)nc(SCC(=O)N3CCCCCC3)c2C#N)cc1 | 0 | -124%* | -1 | 7
CCOC(=O)CC1=NS(=O)(=O)c2ccccc2N1 | 3 | -106%* | 2 | -1
COc1ccc(C(N)c2csc(Nc3ncccn3)n2)cc1 (stereo not given) | -1 | i | -85* | -83*
COc1ccc(/C=C/C(=O)c2ccc(O)cc2)cc1CN1CCOCC1 | -3 | i | ? | -86*
COc1cccc(/C=N/NC(=O)c2ccoc2C)c1O | -2 | i | -74* | -92*
Cc1ccc(OCC(=O)c2ccc(Cl)s2)c([N+](=O)[O-])n1 | -2 | i | -15 | -5
SMILES | CCT modulator | pAkt inh | Six1-Eya2 blk | CtBP-E1A blk
CN(C)c1cc[n+](CC(=O)Nc2ccc(Oc3ccccc3)cc2)cc1 | 0 | i | -1 | -3
CC(N)c1csc(Nc2ccc(C(=O)NCCCO)cn2)n1 (stereo not given) | -3 | i | -69* | -83*
COc1cc2[nH]c(=S)nc(NCCC(C)C)c2cc1OC | 0 | i | -87* | -89*
COCc1cc(CNC(=O)C2CCC(=O)N(Cc3ccccc3OC)C2)[nH]n1 (stereo not given) | 2 | i | 1 | -10
COc1cc(OC)c(NC(=O)c2sc3ncn(CC(=O)N4CCOCC4)c(=O)c3c2C)cc1Cl | 1 | i | 6 | 4
COc1cc2cc(-c3ccc(O)cc3O)nc(C)c2cc1OC | -1 | i | ? | -86*
OCCC1CN(C/C=C/c2ccco2)CCN1Cc1ccccc1 (stereo not given) | -7 | i | -3 | -1
O=S(=O)(c1ccc(F)c(F)c1F)N1CCN(C(=S)Nc2ccccc2)CC1 | 0 | i | 1 | -1
O=C(CSc1nc2cc(Cl)ccc2o1)Nc1ccc(N2CCOCC2)cc1 | -3 | i | -5 | -6
C=CCNc1nc(-c2c(C)nc3ncccn23)cs1 | -1 | i | -17 | -15
O=C(Oc1c(CN2CCOCC2)cc(Cl)c2cccnc12)c1cccs1 | 1 | i | -84* | -86*
CC1=C(O)C(=O)C(C2=C(O)C(=O)C(C)=C(O)C2=O)=C(O)C1=O | 3 | i | -92* | -85*
Cc1ccc(NC2=C/C(=N/S(=O)(=O)c3cccs3)c3ccccc3C2=O)cc1C | 3 | i | -6 | -15
O=C(NC(=S)NNC(=O)c1ccccc1O)c1cccc([N+](=O)[O-])c1 | 2 | i | -77* | -90*
O=C(NNC(=O)c1ccccc1[N+](=O)[O-])c1ccccn1 | -4 | i | -77* | 2
CC(C)N(C(=O)c1ccc(C(=O)Nc2ccc([N+](=O)[O-])cc2)cc1)C(C)C | -32* | i | 10 | -5
COc1nc(C)ccc1-c1noc(-c2ccccn2)n1 | 1 | nt | 0 | -8
CCN1CCN(Cc2cc(=O)oc3ccc(Cl)cc23)CC1 | 0 | i | -2 | 0
CCOC(=O)C(C(=O)OCC)N(C#N)c1nc(OC)nc(N(C)C)n1 | -4 | -113%* | 2 | -2
O=C(OC(C(=O)Nc1cccc(C(F)(F)F)c1)c1ccccc1)C1CCCCC1 (stereo not given) | -5 | i | 8 | 2
O=C1c2c(O)ccc(O)c2C(=O)c2c(NCCNCCO)ccc(NCCNCCO)c21 | -2 | i | -85*! | -82*
O=[N+]([O-])c1cc(CN2CCN(c3cccc(C(F)(F)F)c3)CC2)c2cccnc2c1O | -1 | i | -70* | -90*
COc1cc2c(cc1OC)C(=Cc1ccc(N(C)C)cc1)C=C2 | 0 | i | -71* | -78*
CCOc1ccc(C(Nc2cccnc2)c2cc(Cl)c3cccnc3c2O)cc1 (stereo not given) | -1 | i | ? | -68*
Cc1cc(N(C)C)ccc1N=Nc1ccc2ncccc2c1 | 2 | i | -83* | nt
COc1cc(CN2C(=S)NC(C)(C)CC2(C)O)cc(OC)c1 (stereo not given) | 1 | i | -4 | 5
CC[C@H](C)NC(=O)c1ccc(Cn2c(=S)[nH]c3c([nH]c4ccc(OC)cc43)c2=O)cc1 | 0 | i | -11 | -2
Cc1ccc(OCCn2cnc3c2c(=O)n(C)c(=O)n3C)cc1 | 0 | i | 3 | -4
Cc1cc(C(=O)N2CCN(c3ncccn3)CC2)sc1-c1ccccc1 | -3 | i | 3 | 6
Cc1c(C(=O)N(C)C(C)c2ccccn2)oc2c(F)cccc12 (stereo not given) | 0 | i | 0 | 4
